For 15 molecules, inhibition results are on record in ChEMBL document CHEMBL3433997, “St. Jude Leishmania screening dataset” (2016).

Several values for one entry are separate records, joined by “and”; a condition that tells them apart may be missing. Equal entries are not always repeated.

Solute carrier family 2, facilitated glucose transporter member 1 (Homo sapiens), sequence (P11166 whole entry): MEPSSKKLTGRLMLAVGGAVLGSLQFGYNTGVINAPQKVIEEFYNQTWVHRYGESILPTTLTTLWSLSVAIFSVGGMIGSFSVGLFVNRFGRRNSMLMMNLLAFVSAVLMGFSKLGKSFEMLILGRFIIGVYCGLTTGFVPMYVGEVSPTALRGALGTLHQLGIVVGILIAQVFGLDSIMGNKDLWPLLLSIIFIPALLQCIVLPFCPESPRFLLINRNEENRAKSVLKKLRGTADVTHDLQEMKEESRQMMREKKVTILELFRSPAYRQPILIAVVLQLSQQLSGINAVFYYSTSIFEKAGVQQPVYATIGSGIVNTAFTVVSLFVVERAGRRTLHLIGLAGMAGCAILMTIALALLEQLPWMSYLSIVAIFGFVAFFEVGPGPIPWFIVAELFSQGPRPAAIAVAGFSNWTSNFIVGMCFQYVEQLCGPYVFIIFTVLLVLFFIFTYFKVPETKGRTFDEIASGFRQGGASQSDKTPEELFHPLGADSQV

The assay concerns the target Solute carrier family 2, facilitated glucose transporter member 1 (Homo sapiens) (UniProt P11166). In words: ST_JUDE_LEISH: Cytotoxicity at 2uM final concentration against transgenic Leishmania Mexicana promastigotes LmGLUT1 that are glucose transport deficient and complemented with the human glucose transporter GLUT1. Activity is measured by DNA content using SYBR green in vitro. It counts as functional.
Take `COc1ccc(C=CC(=O)N2CCC(CN3CCC(c4c[nH]c5ccccc45)CC3)CC2)cc1OC`: the inhibition came to 1.11%.
Under `COc1cccc(C=CC(=O)NC2CCC(CN3CCC(c4c[nH]c5ccccc45)CC3)CC2)c1OC` (stereo not given) stands 1.83%; under `COc1ccc(CN2CCN(CCOC(c3ccccc3)c3ccccc3)CC2)c(O)c1`, 3.13%.
For `NCc1ccc(-c2ccccc2CN(C(=O)Nc2ccccc2)C2CCN(Cc3ccccc3)CC2)cc1`, the inhibition was 2.32%.
As for `N#Cc1ccc(N(CC(=O)NCCc2ccc(F)cc2)CC2CC2)c2ccccc12`, the inhibition was -0.35%.
As for `COc1ccc(C(=O)C2CC2CN2CC=C(c3c[nH]c4cccc(Br)c34)CC2)cc1` (stereo not given), the figure is 4.26%; as for `COC(=O)/C=C/c1ccc(CC(C)NCC(O)c2cccc(Cl)c2)cc1` (stereo not given), -0.32%; as for `S=C(NCC1CCCCC1)NC1CCC(CN2CCC(c3c[nH]c4ccccc34)CC2)CC1` (stereo not given), 1.87%.
On to `CC(Cc1ccc(S(=O)(=O)N(C(C)C)C(C)C)cc1)NCC(O)c1cccc(C(F)(F)F)c1` (stereo not given), for which the inhibition is -0.77%.
Under `CC1(CCCCN2CC=C(c3c[nH]c4ccccc34)CC2)C(=O)Nc2ccccc21` (stereo not given) stands 0.6%.
Turning to `CCC(C)(C)NC(C)C(O)c1ccc(C(F)(F)F)cc1` (stereo not given), the inhibition was -0.19%.
Under `O=C(/C=C/c1cccc(F)c1)NC1CCC(CN2CCC(c3c[nH]c4ccccc34)CC2)CC1` (stereo not given) stands 2.52% and 1.33%.
As for `Cc1ccc(CC(C)NCC(O)c2cccc([N+](=O)[O-])c2)cc1` (stereo not given), the figure is 0.3%; as for `O=C(Cc1c(-c2ccccc2)[nH]c2ccccc12)NC1CCC(CN2CCC(c3c[nH]c4ccccc34)CC2)CC1` (stereo not given), 4.32%.
Under `CN(CC(=O)N1CCN(S(=O)(=O)c2cccc(Cl)c2)CC1CN1CCCC1)c1ccc(Cl)c(Cl)c1` (stereo not given) stands 0.54%.

By inhibition is commonly meant the change of the read-out against control, counted positive when it falls.
